Experimental data taken from PubChem BioAssay (EPA / NIEHS).
Calls of active or inactive are those of the source. Rule for the calls: active = hit-call score of the fitted dose curve at least 0.9, where 1 is the maximum; inactive = score below 0.9.

target: Transcriptional activator Myb (Homo sapiens) (UniProt P10242); test: ATG_Myb_CIS: Attagene CIS-FACTORIAL HepG2 Assay for human Myeloblastosis (Myb) Proto-Oncogene Transcription Factor (AID 2282986); conditions: HepG2 Attagene CIS-FACTORIAL Myb reporter transcription; actives raise or lower the signal
Experimental: ATG_CIS is a cell-based, multiplexed-readout assay that uses HepG2, a human liver cell line, with measurements taken at 24 hours after chemical dosing in a 24-well plate.ATG_Myb_CIS is one of 52 assay component(s) measured or calculated from the ATG_CIS assay. It is designed to make measurements of mRNA induction, a form of inducible reporter, as detected with fluorescence intensity signals by Reverse transcription polymerase chain reaction (RT-PCR) and Capillary electrophoresis technology.Data from the assay component ATG_Myb_CIS was analyzed into 1 assay endpoint. This assay endpoint, ATG_Myb_CIS, was analyzed with bidirectional fitting relative to DMSO as the negative control and baseline of activity. Using a type of inducible reporter, measures of mRNA for gain or loss-of-signal activity can be used to understand the reporter gene at the transcription factor-level as they relate to the gene MYB. Furthermore, this assay endpoint can be referred to as a primary readout, because this assay has produced multiple assay endpoints where this one serves a reporter gene function. To generalize the intended target to other relatable targets, this assay endpoint is annotated to the dna binding intended target family, where the subfamily is MYB proteins.
Human liver HepG2 cells are transiently transfected with multiple reporter transcription units (MRTUs) in 6-well plates using FuGene 6 reagent (Roche; 3 ml FuGene/1 mg DNA). The MRTU constructs are regulated by a cis-regulating element (promoter). […] A major difference between the CIS and TRANS system is that in CIS activities of endogenous TFs are measured, whereas the TRANS assay evaluates changes in activities of exogenous, chimeric NR-Gal4 proteins. […] At the end of 24 hour incubation, total RNA was isolated using TriZol reagent (Invitrogen). The isolated RNA is then reverse-transcribed using oligo(dT) primer and Mo-MLV reverse transcriptase (Invitrogen) with DNAse I (Ambion) treatment for 30 min. The one-tenth of the produced cDNA was amplified by PCR using Taq DNA polymerase (Invitrogen) and two reporter sequence-specific primers. The PCR products were fluorescently labeled by primer extension with 6-arboxyfluorescein (6-FAM) 5'-labeled reporter sequence-specific primer (2 min at 95 C, 20 s at 68 C and 10 min at 72 C) and these products were digested with 5U of HpaI (New England Biolabs) for 2h at 37 C. The fragments were purified using Qiaquick PCR columns (Qiagen), analyzed on an ABI 3130xL genetic analyzer (Applied Biosystems) with peak positions identified by using a set of X-rhodamine (ROX)-labeled MapMarker1000 molecular weight standards (BioVentures). The raw capillary electrophoresis data was processed using Attagraph software (Attagene).

Transcriptional activator Myb (Homo sapiens), sequence (P10242 whole entry, looked up): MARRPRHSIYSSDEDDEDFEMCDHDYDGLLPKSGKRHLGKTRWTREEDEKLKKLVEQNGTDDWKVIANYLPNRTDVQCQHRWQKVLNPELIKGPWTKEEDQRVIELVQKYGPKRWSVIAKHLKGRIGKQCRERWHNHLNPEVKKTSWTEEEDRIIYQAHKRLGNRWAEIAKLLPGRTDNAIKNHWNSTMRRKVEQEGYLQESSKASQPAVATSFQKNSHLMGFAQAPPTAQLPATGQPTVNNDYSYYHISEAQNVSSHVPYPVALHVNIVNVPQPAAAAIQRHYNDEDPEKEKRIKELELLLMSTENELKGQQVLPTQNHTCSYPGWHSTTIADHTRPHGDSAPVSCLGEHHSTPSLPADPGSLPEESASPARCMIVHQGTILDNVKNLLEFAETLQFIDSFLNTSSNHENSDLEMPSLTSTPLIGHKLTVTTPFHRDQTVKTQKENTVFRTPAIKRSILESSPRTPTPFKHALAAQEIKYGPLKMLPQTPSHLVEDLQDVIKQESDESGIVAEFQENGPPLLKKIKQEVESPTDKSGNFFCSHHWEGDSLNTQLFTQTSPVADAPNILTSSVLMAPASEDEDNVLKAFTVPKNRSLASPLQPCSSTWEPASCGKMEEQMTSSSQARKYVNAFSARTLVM

Row | SMILES | outcome | AC50
1 | COc1cc(O)c(C(=O)c2ccccc2)cc1S(=O)(=O)O | inactive | 
2 | CN(C)Cc1cc(CN(C)C)c(O)c(CN(C)C)c1 | inactive | 
3 | CC(=O)OC1CCCCC1 | inactive | 
4 | CC(CCC(=O)O)(c1ccc(O)cc1)c1ccc(O)cc1 | inactive | 
5 | Nc1cccc(N)n1 | inactive | 
6 | CCN1CN(CC)CN(CC)C1 | inactive | 
7 | Cc1ccc([N+](=O)[O-])cc1N | inactive | 
8 | CC(C)(CO)C(O)C(=O)NCCCO (stereo not given) | inactive | 
9 | COCC(=O)O | inactive | 
10 | CC(C)(CO)COC(=O)C(C)(C)CO | inactive | 
11 | Cc1cc(C)n(CO)n1 | inactive | 
12 | COc1ccc(-c2coc3cc(O)cc(O)c3c2=O)cc1 | inactive | 
13 | CCCCCCC=O | inactive | 
14 | O=S(=O)(O)c1ccc(N=Nc2c(O)ccc3ccccc23)cc1 | inactive | 
15 | Nc1ccnc(=O)[nH]1 | inactive | 
16 | Clc1cccnc1 | inactive | 
17 | CCc1cccc(C)c1N | inactive | 
18 | CCCCCCOc1ccc(N)cc1 | inactive | 
19 | N#Cc1ccc(C2CCCc3cncn32)cc1 (stereo not given) | inactive | 
20 | CCCCC(CC)COS(=O)(=O)O (stereo not given) | inactive | 

Row | SMILES | outcome | AC50
21 | CN1CCN(C)CC1 | inactive | 
22 | O=C(O)C1CCC(C(=O)O)CC1 (stereo not given) | inactive | 
23 | CC(C)(O)Cc1ccccc1 | inactive | 
24 | CCC(C)C(=O)OC (stereo not given) | inactive | 
25 | CC(C)CC(=O)OCc1ccccc1 | inactive | 
26 | CCCCCC[C@@H](O)C/C=C\CCCCCCCC(=O)OCC(O)CO (stereo not given in full) |  | 145 µM (active)
27 | CCOC(=O)/C=C\C(=O)OCC | inactive | 
28 | Cc1c[nH]c(=O)[nH]c1=O | inactive | 
29 | CCCCCCOC(=O)CCCCC(=O)OCCCCCC | inactive | 
30 | CC1=CCC2CC1C2(C)C (stereo not given) | inactive | 
31 | CCCC(C)C(=O)OCC (stereo not given) | inactive | 
32 | CCCCCCCCCCCCCC(=O)OC(C)C | inactive | 
33 | CC12CCC(CC1)C(C)(C)O2 | inactive | 
34 | Cc1c(C(=O)c2c[nH]n(C)c2=O)ccc(S(C)(=O)=O)c1C1=NOCC1 | inactive | 
35 | Oc1ccc(/C=C/c2cc(O)cc(O)c2)cc1 | inactive | 
36 | C=Cc1ccc(OC(C)=O)cc1 | inactive | 
37 | CCCCCCCCCCCCC | inactive | 
38 | O=C(Cl)c1c(Cl)c(Cl)c(C(=O)Cl)c(Cl)c1Cl | inactive | 
39 | CCOc1ccc(NC(N)=O)cc1 | inactive | 
40 | CCCCCOC(=O)CCCCC | inactive | 
